The campaign covered roughly 62,000 compounds. About 100 (0.2%) were called active. The sample as a whole holds a higher share of actives than the screen did. Unmarked numbers belong to inactive results. Rule as the data show it: active = inhibition above about 20%; inactive = the rest.
target: DNA-directed RNA polymerase subunit beta (Escherichia coli (strain K12)) (UniProt P0A8V2); test: E. coli RNAP inhibitors, biochemical (AID 559); details: fluorescence transcription assay, stronger effect = higher value,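 tested at 10 µM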;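 also: 0% = enzyme without compound and 100% = no enzyme blank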
Sequence (P0A8V2 whole entry, looked up): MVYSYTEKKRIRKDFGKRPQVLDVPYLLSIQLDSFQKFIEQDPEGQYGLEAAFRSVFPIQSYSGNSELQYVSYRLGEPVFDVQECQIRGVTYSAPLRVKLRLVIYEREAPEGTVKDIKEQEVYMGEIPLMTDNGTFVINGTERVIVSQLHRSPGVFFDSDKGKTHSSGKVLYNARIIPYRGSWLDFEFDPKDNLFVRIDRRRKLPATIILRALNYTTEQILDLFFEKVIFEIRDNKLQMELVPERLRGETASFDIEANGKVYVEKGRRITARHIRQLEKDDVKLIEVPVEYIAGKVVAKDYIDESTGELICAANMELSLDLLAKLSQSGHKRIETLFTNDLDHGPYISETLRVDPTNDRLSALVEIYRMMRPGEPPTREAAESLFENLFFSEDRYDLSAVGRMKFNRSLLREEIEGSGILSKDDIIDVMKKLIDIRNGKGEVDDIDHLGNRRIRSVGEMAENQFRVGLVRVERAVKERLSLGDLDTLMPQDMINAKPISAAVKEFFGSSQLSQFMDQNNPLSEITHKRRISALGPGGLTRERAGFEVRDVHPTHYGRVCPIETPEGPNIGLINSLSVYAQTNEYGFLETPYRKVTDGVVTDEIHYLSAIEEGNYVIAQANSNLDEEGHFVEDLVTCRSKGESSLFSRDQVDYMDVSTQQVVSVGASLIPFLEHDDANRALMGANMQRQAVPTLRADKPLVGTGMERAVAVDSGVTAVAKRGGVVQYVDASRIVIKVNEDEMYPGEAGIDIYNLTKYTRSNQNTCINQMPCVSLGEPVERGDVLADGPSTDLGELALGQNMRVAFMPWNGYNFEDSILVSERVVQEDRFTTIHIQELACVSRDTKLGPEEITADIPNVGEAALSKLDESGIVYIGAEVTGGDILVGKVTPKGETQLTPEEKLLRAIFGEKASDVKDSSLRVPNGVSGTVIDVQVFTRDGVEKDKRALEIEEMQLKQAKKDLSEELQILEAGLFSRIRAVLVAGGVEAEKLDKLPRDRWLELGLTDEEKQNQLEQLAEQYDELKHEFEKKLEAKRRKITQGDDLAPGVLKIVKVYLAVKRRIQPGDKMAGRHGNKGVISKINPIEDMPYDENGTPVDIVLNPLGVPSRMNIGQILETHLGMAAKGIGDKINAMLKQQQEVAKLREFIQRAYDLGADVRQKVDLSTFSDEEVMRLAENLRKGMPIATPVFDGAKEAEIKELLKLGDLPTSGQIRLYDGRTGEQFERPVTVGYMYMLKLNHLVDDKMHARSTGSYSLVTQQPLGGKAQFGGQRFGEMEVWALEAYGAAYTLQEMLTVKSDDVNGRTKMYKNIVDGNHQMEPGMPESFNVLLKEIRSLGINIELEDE

Compound | inhibition
CCC(=O)Nc1cccc(NC(=O)c2cccnc2)c1 | 1.22%
CC(=O)C1C(c2ccc(Cl)cc2)NC(=O)NC1(O)C(F)(F)F (stereo unspecified) | 5.59%
Cc1ccccc1-n1c(SCC(=O)NCc2cccs2)nnc1-c1ccncc1 | -3.22%
Cc1cc(C)nc(NC(=O)Nc2ccccc2C(F)(F)F)n1 | 3.47%
CCCn1c(SCC(=O)Nc2c(C)cccc2C)nnc1C(C)C | -6.26%
Cc1ccc(C)c(NS(=O)(=O)c2cc(Br)cnc2N)c1 | -0.25%
Cc1csc(NC(=O)NC2(C(F)(F)F)Oc3ccccc3O2)n1 | 30.9% (active)
CCCCOc1ccc(NC(=O)CSCC(=O)OCC)cc1 | 20.6% (active)
Cc1ccc(-c2ccc(=O)n(CC(=O)NCCCN3CCCCC3)n2)cc1 | 5.27%
CCC(C)(C(=O)NC1CCCC1)N(C(=O)CNC(C)=O)c1ccc(C)cc1 (stereo unspecified) | 2.29%
Cc1cc(Nc2ccc(Br)cc2F)n2ncnc2n1 | -2.75%
CC(=O)Nc1ccc(S(=O)(=O)N2CCN(C3CCCCCCC3)CC2)cc1 | 4.11%
C=CCNc1nnc(SCC(=O)N2CCCCC2)c2ccccc12 | 5.18%
CCCOc1ccc(C2C(C(=O)c3ccc(C)o3)=C(O)C(=O)N2CCCn2ccnc2)cc1 (stereo unspecified) | 5.52%
COc1cccc(C(CC(=O)NCCN2CCOCC2)NS(=O)(=O)c2ccc(C)cc2)c1OC (stereo unspecified) | 4.2%
COc1ccc(CC(=O)c2ccc(O)cc2O)cc1OC | -2.96%
NC(CSC12CC3CC(CC(C3)C1)C2)C(=O)O (stereo unspecified) | 4.34%
Nc1nonc1-c1nc2ccccc2n1Cc1ccc(F)cc1 | 1.54%
COC(=O)c1c(NC(=O)CCN2CCOCC2)sc2c1CCCC2 | 7.91%
COCCN(CC(=O)Nc1ccccc1C)S(=O)(=O)c1ccc(S(=O)(=O)N2CCCC2)cc1 | 4.44%
COc1ccc(N2CCN(C(=O)CSc3ncnc4c3cnn4-c3ccc(OC)cc3)CC2)cc1 | 3.59%
COc1ccccc1C(=O)N1CCNC(=O)C1CC(=O)Nc1ccc(Cl)cc1 (stereo unspecified) | 7.25%
Cc1oc(-c2ccccc2F)nc1CS(=O)(=O)CC(=O)NCCCN(C)C1CCCCC1 | 4.54%
C=CCOc1ccc(C2/C(=C(\O)c3c(C)[nH]c(C(=O)OC)c3C)C(=O)C(=O)N2CCN(C)C)cc1 (stereo unspecified) | -5.38%

Compound | inhibition
Cc1noc(NS(=O)(=O)c2ccc(NC(=O)C34CCC(CC3)C4)cc2)c1C | 3.43%
O=C(CCS(=O)(=O)Cc1ccccc1F)NCCCN1CCCCC1 | 2.74%
Cc1ccc(S(=O)(=O)N2C3C=CC(C3)C2C(=O)O)cc1 (stereo unspecified) | 8.4%
CCOc1ccc(NC(=O)CCC(=O)n2nc(C)cc2C)cc1 | 7.47%
C[C@H](NC(=O)OC(C)(C)C)c1nnc(SCC(N)=O)o1 | -0.35%
CCC(C(=O)N1CCOCC1)n1c(C(=O)OC)cc2occc21 (stereo unspecified) | -1.1%
Cc1nnc(NC(=O)CSc2nccn2-c2cccc(C)c2C)s1 | 8.46%
COCc1cc(C)nc(SCC(=O)Nc2cccc(C)c2)c1C#N | 10.2%
CN(C)/C=C1/C(=O)Nc2ccccc21 | 12.9%
O=C(CN1C(=O)C2C3C=CC(C3)C2C1=O)NCC1COc2ccccc2O1 (stereo unspecified) | -8.67%
Cc1ccc(C)c2[nH]c(=O)c(CCNC(=O)CC(C)C)cc12 | 6.91%
C=CCn1c(COc2cccc3cccnc23)nnc1SCC(=O)OC | 2.75%
COCCN(C(=O)CCC(=O)Nc1ccccn1)C(C(=O)NCCC(C)C)c1ccc(OC)cc1 (stereo unspecified) | 9.79%
CCC1CCCCN1CCNC(=O)c1[nH]c(C)c(C(C)=O)c1C (stereo unspecified) | 3.39%
O=C(CCCN1C(=O)CCC1=O)Nc1ccc(Cl)c(C(F)(F)F)c1 | -1.3%
Cc1cc(NC(=O)CSc2nnc(-c3ccc(Cl)s3)o2)no1 | 2.94%
CCOC(=O)NC(C(F)(F)F)(C(F)(F)F)P(=O)(c1ccccc1)c1ccccc1 | 12.5%
CCNC(=O)N1CCNC(=O)C1CC(=O)Nc1ccc(C(=O)OCC)cc1 (stereo unspecified) | 24.6% (active)
O=C(Nc1ccccc1N1CCCCC1)c1ccc2nccnc2c1 | 5.19%
CC(C(=O)N1CCOCC1)N1c2cccc3cccc(c23)S1(=O)=O (stereo unspecified) | 8.72%
CNC(=O)C1CC(=O)N(Cc2ccc3c(c2)OCO3)C(=Nc2ccc(F)cc2)S1 (stereo unspecified) | -0.38%
O=C(CSc1ncccn1)NCCc1ccccc1 | 1.73%
CCc1cccc2c3c([nH]c12)C(CC)(CC(=O)O)OCC3 (stereo unspecified) | 8.22%
Cc1cccc(N2C(=O)SC(N(CC(=O)O)c3cccc(C)c3)C2=O)c1 (stereo unspecified) | 6.1%

Compound | inhibition
NC(=O)C1CCN(C(=O)c2ccc(C(F)(F)F)cc2)CC1 | 2.29%
Cc1ccc(C2CC(c3cccc(Br)c3)n3nc(N)nc3N2)cc1 (stereo unspecified) | 8.67%
CCOC(=O)CC1C(=O)NCCN1C(=O)COc1ccc(Br)cc1C (stereo unspecified) | 4.26%
COc1ccc(Cl)cc1S(=O)(=O)Nc1cccc(C(=O)O)c1 | 4.26%
CCN(CC)c1ccc(C(=O)OCC(=O)c2ccco2)cc1 | 4.69%
Cc1ccc(S(=O)(=O)N2CCN(C(=O)CCC(=O)NC3CCCc4ccccc43)CC2)cc1 (stereo unspecified) | 8.3%
CC1CCCN(c2ccc(C(=O)NCCc3ccccc3)cn2)C1 (stereo unspecified) | 9.14%
O=C1CSC(=O)N1CCOCCN1C(=O)CSC1=O | 8.19%
CC(=O)OCc1cc2cc(C)ccc2[nH]c1=O | 8.56%
CCC(=O)Nc1cccc(NC(=O)CSc2nnnn2C2CCCC2)c1 | 9.82%
O=C1CCC(Cc2ccccc2)N1 (stereo unspecified) | 6.1%
CSc1nc2ccc(S(=O)(=O)N3CCc4ccccc43)cc2s1 | 0.59%
Cc1noc(C)c1S(=O)(=O)Nc1ccc(C(=O)O)cc1 | -2.73%
CN1CCc2c(sc3c2c(NCc2ccco2)nc2nnnn23)C1 | -5.9%
CCOc1ccccc1Nc1nnc(SCc2ccc(C(=O)OC)o2)s1 | 3.87%
O=C(CCCOc1ccccc1)Nc1cccc(C(=O)O)c1 | 5.97%
Cc1ccc(Cn2c(NC(=O)c3ccco3)nc3ccccc32)cc1 | 3.14%
COC(=O)[C@H](Cc1ccccc1)NC(=O)Nc1ccc(S(N)(=O)=O)cc1 | 10.2%
Nc1nnnn1/N=C/c1cccs1 | 0.8%
CCC(C)(NC(=O)c1ccccn1)C(=O)NC1CCCCC1 (stereo unspecified) | 24.2% (active)
O=S(=O)(c1ccc(OCC(O)CN2CCN(c3ccccc3Cl)CC2)cc1)N1CCOCC1 (stereo unspecified) | 1.46%
NS(=O)(=O)c1cc2c(cc1Cl)NC(C(Cl)Cl)NS2(=O)=O (stereo unspecified) | 8.21%
CCOc1ccc(C(C)C)cc1S(=O)(=O)n1nc(C)cc1C | 5.62%
CCc1c(C)sc(NC(=O)c2ccc(Br)o2)c1C(=O)OC | 3.85%

Compound | inhibition
O=C(N1CCOCC1)N1CCOCC1 | 0.65%
CC(C)(C)c1cc(CN2CCN(CCC#N)CC2)cc(C(C)(C)C)c1O | 2.69%
CCOCC(=O)Nc1cc(OC)c(Cl)cc1OC | 5.42%
O=C(NCc1ccccc1)C1C(=O)N(Cc2ccccc2)C(=O)C1C1(O)CCCC1 (stereo unspecified) | -8.01%
Cn1c(=O)cc(OCCCC(=O)N2CCN(Cc3ccc4c(c3)OCO4)CC2)c2ccccc21 | 14.1%
Cn1c(=O)c2c(nc(N3CCCCCC3)n2CC(=O)c2ccc(Br)cc2)n(C)c1=O | 6.56%
CCOc1ccc(CNC(=O)C2CC(=O)N(C3CCCC3)C2)cc1OC (stereo unspecified) | -2.47%
CCN1C(=O)/C(=C2/Sc3ccccc3N2CCCS(=O)(=O)O)SC1=S | 14%
O=C(COC(=O)c1ccccc1C(=O)c1ccccc1)c1ccco1 | 4.61%
COc1ccc(OC)c(C2N(c3ccccn3)C(=O)C3CCCN32)c1 (stereo unspecified) | 5.57%
COCCOC(=O)C1=C(C)NC(=O)NC1c1ccc(Cl)cc1 (stereo unspecified) | 7.31%
O=C(c1cccs1)N(C(=O)c1cccs1)c1ccccn1 | 4.36%
O=C(NCc1cccs1)C1CCN(S(=O)(=O)c2ccc3c(c2)OCCO3)CC1 | 7.85%
CCCOc1ccc(NC(=O)C2CCCNC2=O)cc1 (stereo unspecified) | 2.77%
COc1cccc(N2CCN(C(=O)C3CCCN(S(=O)(=O)c4cnc[nH]4)C3)CC2)c1 (stereo unspecified) | 6.57%
Fc1ccccc1OCCCCn1cncn1 | 2.62%
CCn1c(SCC(=O)Nc2cccc(F)c2)nnc1-c1cc2cc(Br)ccc2o1 | 9.56%
CCn1c(CSc2ncccn2)nnc1SCC(=O)N1c2ccccc2CC1C (stereo unspecified) | 4.54%
COCCCNC(=O)c1ccc(CNS(=O)(=O)c2ccc(NC(C)=O)cc2)cc1 | -9.1%
COc1ccc(-n2nnc3c(=O)n(CC(=O)OCc4ccccc4)cnc32)cc1 | 1.78%
CCCNS(=O)(=O)c1ccc2c(c1)CCCN2C(C)=O | 5.31%
Cc1ccc(NC(=O)NCC(c2cccnc2)N2CCOCC2)cc1 (stereo unspecified) | 6.82%
CCC12CN3CC(CC)(CN(C1)C31C(=O)N(C)c3ccc(C)cc31)C2=O (stereo unspecified) | 9.74%
CC(C)(C)NC(=O)NC(=O)COC(=O)Cn1c(C(F)(F)F)nc2ccccc21 | -0.99%

Reference: PubChem BioAssay AID559 (PCMD, 2006)
